Values joined by “and” are separate entries in the source; they are usually repeats but may differ in a detail not shown here. Identical values can stand only once. In all, about 5,500 compounds went through this assay and about 2,000 (36%) were called active. About 18% were inconclusive and are not listed. The list shows a part of the results. Values without a mark were called inactive. No stated cut-off is given here; in the data, active means normalized growth mostly below about 0.91 (no sharp cut-off); inconclusive means no clear call, values can overlap the other calls; inactive means mostly above about 0.92.
Assay: chemical genetic growth profiling, strain panel (AID 1159580);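 further: tested at 20 µM; growth read once vehicle control cultures reached saturation at 30 °C; 1 = growth at the plate median or of vehicle wells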
Settings: S. cerevisiae deletion strains, growth OD

## COc1c2ccoc2cc2oc(=O)ccc12
Locus YAL021C, strain ccr4, stronger effect = lower value
  normalized growth: 0.957
Locus YAL026C, strain drs2, stronger effect = lower value
  normalized growth: 0.936
Locus YAL030W, strain snc1, stronger effect = lower value
  normalized growth: 0.993
Locus YBL061C, strain skt5, stronger effect = lower value
  normalized growth: 0.971
Locus YBR009C, strain hhf1, stronger effect = lower value
  normalized growth: 0.886 (active)
Locus YBR021W, strain FUR4, stronger effect = lower value
  normalized growth: 1.1
Locus YBR023C, strain chs3, stronger effect = lower value
  normalized growth: 0.968
Locus YBR171W, strain sec66, stronger effect = lower value
  normalized growth: 0.954
Locus YBR229C, strain ROT2, stronger effect = lower value
  normalized growth: 0.967
Locus YBR231C, strain swc5, stronger effect = lower value
  normalized growth: 0.872 (active)
Locus YBR279W, strain paf1, stronger effect = lower value
  normalized growth: 0.974
Locus YCL011C, strain gbp2, stronger effect = lower value
  normalized growth: 0.942
Locus YCL016C, strain dcc1, stronger effect = lower value
  normalized growth: 0.959
Locus YCL029C, strain bik1, stronger effect = lower value
  normalized growth: 0.647 (active)
Locus YCL061C, strain MRC1, stronger effect = lower value
  normalized growth: 0.97
Locus YCL069W, strain vba3, stronger effect = lower value
  normalized growth: 0.968
Locus YCR088W, strain abp1, stronger effect = lower value
  normalized growth: 0.987
Locus YDL005C, strain med2, stronger effect = lower value
  normalized growth: 0.996
Locus YDL035C, strain GPR1, stronger effect = lower value
  normalized growth: 0.734 (active)
Locus YDL040C, strain nat1, stronger effect = lower value
  normalized growth: 0.992
Locus YDL074C, strain BRE1, stronger effect = lower value
  normalized growth: 0.544 (active)
Locus YDL101C, strain DUN1, stronger effect = lower value
  normalized growth: 0.613 (active)
Locus YDL134C, strain PPH21, stronger effect = lower value
  normalized growth: 0.703 (active)
Locus YDL185W, strain tfp1, stronger effect = lower value
  normalized growth: 0.911
Locus YDL192W, strain arf1, stronger effect = lower value
  normalized growth: 0.674 (active)
Locus YDR001C, strain nth1, stronger effect = lower value
  normalized growth: 0.976
Locus YDR069C, strain doa4, stronger effect = lower value
  normalized growth: 0.96
Locus YDR101C, strain arx1, stronger effect = lower value
  normalized growth: 0.741 (active)
Locus YDR137W, strain rgp1, stronger effect = lower value
  normalized growth: 1.16 [resistant] (active)
Locus YDR159W, strain sac3, stronger effect = lower value
  normalized growth: 1.04
Locus YDR162C, strain NBP2, stronger effect = lower value
  normalized growth: 0.617 (active)
Locus YDR195W, strain ref2
  normalized growth: 1.38 [resistant] (active)
Locus YDR297W, strain sur2, stronger effect = lower value
  normalized growth: 0.99
Locus YDR318W, strain mcm21, stronger effect = lower value
  normalized growth: 0.699 (active)
Locus YDR335W, strain msn5, stronger effect = lower value
  normalized growth: 0.953
Locus YDR388W, stronger effect = lower value
  normalized growth: 0.814 (active)
Locus YDR392W, strain spt3, stronger effect = lower value
  normalized growth: 0.761
Locus YDR502C, strain sam2, stronger effect = lower value
  normalized growth: 0.791 (active)
Locus YEL003W, strain gim4, stronger effect = lower value
  normalized growth: 0.96
Locus YEL037C, strain rad23, stronger effect = lower value
  normalized growth: 0.942
Locus YEL061C, strain CIN8 (second series), stronger effect = lower value
  normalized growth: 0.958
Locus YER015W, strain faa2, stronger effect = lower value
  normalized growth: 0.981
Locus YER016W, strain bim1, stronger effect = lower value
  normalized growth: 0.973
Locus YER110C, stronger effect = lower value
  normalized growth: 0.863 (active)
Locus YER111C, strain swi4, stronger effect = lower value
  normalized growth: 0.975
Locus YER155C, strain BEM2 (second series), stronger effect = lower value
  normalized growth: 0.653 (active)
Locus YER155C, strain BEM2, stronger effect = lower value
  normalized growth: 0.904 (active)
Locus YER167W, strain BCK2, stronger effect = lower value
  normalized growth: 0.885 (active)
Locus YFR010W, strain ubp6, stronger effect = lower value
  normalized growth: 0.936
Locus YGL078C, strain dbp3, stronger effect = lower value
  normalized growth: 0.91 (active)
Locus YGL086W, strain mad1, stronger effect = lower value
  normalized growth: 0.719 (active)
Locus YGL167C, strain pmr1, stronger effect = lower value
  normalized growth: 0.981
Locus YGL173C, strain kem1, stronger effect = lower value
  normalized growth: 0.96
Locus YGL227W, strain vid30, stronger effect = lower value
  normalized growth: 0.976
Locus YGL240W, strain doc1, stronger effect = lower value
  normalized growth: 0.896
Locus YGL248W, strain PDE1, stronger effect = lower value
  normalized growth: 0.718 (active)
Locus YGL253W, strain hxk2, stronger effect = lower value
  normalized growth: 0.903 (active)
Locus YGR078C, strain PAC10, stronger effect = lower value
  normalized growth: 0.706 (active)
Locus YGR135W, strain pre9, stronger effect = lower value
  normalized growth: 0.688 (active)
Locus YGR229C, strain SMI1, stronger effect = lower value
  normalized growth: 0.839
Locus YGR252W, strain gcn5, stronger effect = lower value
  normalized growth: 0.554 (active)
Locus YHR013C, strain ard1, stronger effect = lower value
  normalized growth: 0.856
Locus YHR027C, strain rpn1, stronger effect = lower value
  normalized growth: 0.983
Locus YHR030C, strain SLT2, stronger effect = lower value
  normalized growth: 0.729 (active) and 0.802 (active)
Locus YHR079C, strain IRE1 (second series), stronger effect = lower value
  normalized growth: 0.854 (active)
Locus YHR079C, strain IRE1, stronger effect = lower value
  normalized growth: 0.801 (active)
Locus YHR094C, strain hxt1, stronger effect = lower value
  normalized growth: 0.922 (active)
Locus YHR129C, strain ARP1, stronger effect = lower value
  normalized growth: 0.863 (active)
Locus YHR142W, strain chs7, stronger effect = lower value
  normalized growth: 0.826 (active)
Locus YHR200W, strain rpn10, stronger effect = lower value
  normalized growth: 0.636 (active)
Locus YIL066C, strain RNR3, stronger effect = lower value
  normalized growth: 0.805 (active)
Locus YIL073C, strain SPO22, stronger effect = lower value
  normalized growth: 0.757
Locus YIL125W, strain kgd1, stronger effect = lower value
  normalized growth: 0.869 (active)
Locus YIR030C, strain dcg1, stronger effect = lower value
  normalized growth: 0.818 (active)
Locus YJL092W, strain hpr5, stronger effect = lower value
  normalized growth: 0.976
Locus YJL095W, strain BCK1 (second series), stronger effect = lower value
  normalized growth: 0.966
Locus YJL095W, strain BCK1, stronger effect = lower value
  normalized growth: 0.337 (active) and 0.817 (active)
Locus YJL115W, strain asf1, stronger effect = lower value
  normalized growth: 0.967
Locus YJL129C, strain trk1, stronger effect = lower value
  normalized growth: 1.09
Locus YJL134W, strain LCB3, stronger effect = lower value
  normalized growth: 0.957
Locus YJL154C, strain vps35, stronger effect = lower value
  normalized growth: 0.977
Locus YJL164C, strain tpk1, stronger effect = lower value
  normalized growth: 0.937
Locus YJL166W, strain qcr8, stronger effect = lower value
  normalized growth: 0.91
Locus YJL168C, strain set2, stronger effect = lower value
  normalized growth: 0.958
Locus YJL187C, strain SWE1 (second series), stronger effect = lower value
  normalized growth: 0.766 (active)
Locus YJL187C, strain SWE1, stronger effect = lower value
  normalized growth: 1
Locus YJR066W, strain TOR1, stronger effect = lower value
  normalized growth: 0.829
Locus YKL009W, strain mrt4, stronger effect = lower value
  normalized growth: 0.914
Locus YKL068W, stronger effect = lower value
  normalized growth: 0.973
Locus YKL085W, strain MDH1 (second series), stronger effect = lower value
  normalized growth: 0.915 (active)
Locus YKL085W, strain MDH1, stronger effect = lower value
  normalized growth: 0.915 (active)
Locus YKL160W, strain elf1, stronger effect = lower value
  normalized growth: 0.902 (active)
Locus YKL190W, strain CNB1, stronger effect = lower value
  normalized growth: 0.898 (active)
Locus YKR001C, strain vps1, stronger effect = lower value
  normalized growth: 0.44 (active)
Locus YKR026C, strain gcn3, stronger effect = lower value
  normalized growth: 0.951
Locus YKR091W, strain srl3, stronger effect = lower value
  normalized growth: 0.996
Locus YLL001W, strain dnm1, stronger effect = lower value
  normalized growth: 0.977
Locus YLL026W, stronger effect = lower value
  normalized growth: 0.98
Locus YLL041C, strain sdh2, stronger effect = lower value
  normalized growth: 0.992
Locus YLR027C, strain aat2, stronger effect = lower value
  normalized growth: 0.971
Locus YLR039C, strain RIC1, stronger effect = lower value
  normalized growth: 0.906
Locus YLR058C, strain SHM2, stronger effect = lower value
  normalized growth: 0.783 (active)
Locus YLR102C, strain apc9, stronger effect = lower value
  normalized growth: 0.929
Locus YLR113W, strain HOG1, stronger effect = lower value
  normalized growth: 0.948
Locus YLR221C, strain rsa3, stronger effect = lower value
  normalized growth: 0.941
Locus YLR258W, strain gsy2, stronger effect = lower value
  normalized growth: 0.975
Locus YLR262C, strain YPT6 (second series), stronger effect = lower value
  normalized growth: 1.09
Locus YLR268W, strain sec22, stronger effect = lower value
  normalized growth: 0.71 (active)
Locus YLR320W, strain mms22, stronger effect = lower value
  normalized growth: 0.887
Locus YLR342W, strain FKS1, stronger effect = lower value
  normalized growth: 1.01
Locus YLR357W, strain rsc2, stronger effect = lower value
  normalized growth: 1.13
Locus YLR370C, strain arc18, stronger effect = lower value
  normalized growth: 0.969
Locus YLR371W, strain rom2, stronger effect = lower value
  normalized growth: 0.573 (active)
Locus YLR384C, strain iki3, stronger effect = lower value
  normalized growth: 0.956
Locus YLR418C, strain cdc73, stronger effect = lower value
  normalized growth: 0.494 (active)
Locus YML016C, strain PPZ1, stronger effect = lower value
  normalized growth: 0.809 (active)
Locus YML032C, strain rad52, stronger effect = lower value
  normalized growth: 0.411 (active)
Locus YML120C, strain ndi1, stronger effect = lower value
  normalized growth: 0.901 (active)
Locus YML124C, strain tub3, stronger effect = lower value
  normalized growth: 0.872 (active)
Locus YMR058W, strain fet3, stronger effect = lower value
  normalized growth: 0.953
Locus YMR078C, strain ctf18, stronger effect = lower value
  normalized growth: 0.878 (active)
Locus YMR125W, strain sto1, stronger effect = lower value
  normalized growth: 1.03
Locus YMR129W, stronger effect = lower value
  normalized growth: 0.977
Locus YMR205C, strain PFK2, stronger effect = lower value
  normalized growth: 1.03
Locus YMR223W, strain ubp8, stronger effect = lower value
  normalized growth: 0.764 (active)
Locus YMR231W, strain pep5, stronger effect = lower value
  normalized growth: 0.983
Locus YMR307W, strain GAS1, stronger effect = lower value
  normalized growth: 0.974
Locus YNL067W, strain RPL9B, stronger effect = lower value
  normalized growth: 0.791 (active)
Locus YNL071W, strain lat1, stronger effect = lower value
  normalized growth: 0.972
Locus YNL183C, strain NPR1, stronger effect = lower value
  normalized growth: 0.858
Locus YNL209W, strain ssb2, stronger effect = lower value
  normalized growth: 0.976
Locus YNL233W, strain BNI4, stronger effect = lower value
  normalized growth: 0.74 (active)
Locus YNL248C, strain rpa49, stronger effect = lower value
  normalized growth: 0.575 (active)
Locus YNL250W, strain rad50, stronger effect = lower value
  normalized growth: 0.856 (active)
Locus YNL271C, strain bni1, stronger effect = lower value
  normalized growth: 0.858 (active)
Locus YNL298W, strain CLA4, stronger effect = lower value
  normalized growth: 0.77 (active)
Locus YNL307C, strain MCK1, stronger effect = lower value
  normalized growth: 0.666 (active)
Locus YNL322C, strain KRE1 (second series), stronger effect = lower value
  normalized growth: 1.02
Locus YNR049C, strain mso1, stronger effect = lower value
  normalized growth: 0.991
Locus YNR052C, strain pop2, stronger effect = lower value
  normalized growth: 0.737 (active)
Locus YOL006C, strain TOP1, stronger effect = lower value
  normalized growth: 0.419 (active)
Locus YOL012C, strain htz1
  normalized growth: 0.31
Locus YOL147C, strain pex11, stronger effect = lower value
  normalized growth: 0.757 (active)
Locus YOR001W, strain rrp6, stronger effect = lower value
  normalized growth: 0.87 (active)
Locus YOR061W, strain CKA2, stronger effect = lower value
  normalized growth: 0.872 (active)
Locus YOR069W, strain VPS5, stronger effect = lower value
  normalized growth: 0.852 (active)
Locus YOR070C, strain gyp1, stronger effect = lower value
  normalized growth: 0.979
Locus YOR080W, strain dia2, stronger effect = lower value
  normalized growth: 0.979
Locus YOR083W, strain WHI5, stronger effect = lower value
  normalized growth: 0.799 (active)
Locus YOR106W, strain vam3, stronger effect = lower value
  normalized growth: 0.854 (active)
Locus YOR136W, strain idh2, stronger effect = lower value
  normalized growth: 0.888 (active)
Locus YOR144C, strain elg1, stronger effect = lower value
  normalized growth: 0.852 (active)
Locus YOR184W, strain ser1, stronger effect = lower value
  normalized growth: 0.46 (active)
Locus YOR231W, strain MKK1, stronger effect = lower value
  normalized growth: 0.83 (active)
Locus YOR265W, strain rbl2, stronger effect = lower value
  normalized growth: 0.989
Locus YOR270C, strain vph1, stronger effect = lower value
  normalized growth: 0.751 (active)
Locus YOR290C, strain snf2, stronger effect = lower value
  normalized growth: 0.877
Locus YOR316C, strain cot1, stronger effect = lower value
  normalized growth: 0.975
Locus YPL051W, strain arl3, stronger effect = lower value
  normalized growth: 0.91 (active)
Locus YPL078C, strain atp4, stronger effect = lower value
  normalized growth: 0.893
Locus YPL106C, strain sse1, stronger effect = lower value
  normalized growth: 0.78 (active)
Locus YPL240C, strain hsp82, stronger effect = lower value
  normalized growth: 0.973
Locus YPL256C, strain CLN2, stronger effect = lower value
  normalized growth: 0.907
Locus YPR119W, strain clb2, stronger effect = lower value
  normalized growth: 0.964
Locus YPR141C, strain kar3, stronger effect = lower value
  normalized growth: 0.997
Locus YPR163C, strain tif3, stronger effect = lower value
  normalized growth: 0.672 (active)
Locus YPR167C, strain met16, stronger effect = lower value
  normalized growth: 0.775 (active)
Strain wtn01, stronger effect = lower value
  normalized growth: 0.731 (active)

— PubChem BioAssay AID1159580 (chemical genetic matrix, 2015)
